PubChem BioAssay AID1159580 (chemical genetic matrix, 2015)
Screen size: about 5,500 compounds; about 2,000 (36%) were called active. Not shown: some 18% with an inconclusive outcome. Rule as the data show it: active = normalized growth mostly below about 0.91 (no sharp cut-off); inconclusive = no clear call, values can overlap the other calls; inactive = mostly above about 0.92. The list shows a part of the results.

Assay: chemical genetic growth profiling, strain panel (AID 1159580);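 also: tested at 20 µM; growth read once vehicle control cultures reached saturation at 30 °C; 1 = growth at the plate median or of vehicle wells; lower values mean less growth of the strain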
Settings: growth OD

Measured: normalized growth

Cc1cc(-c2ccccc2)nnc1NCCN1CCOCC1
inactive: S. cerevisiae deletion strains, locus YJR075W, strain HOC1, stronger effect = lower value 0.997 | S. cerevisiae deletion strains, locus YKL009W, strain mrt4, stronger effect = lower value 1.08 | S. cerevisiae deletion strains, locus YKL068W, stronger effect = lower value 0.969 | S. cerevisiae deletion strains, locus YKL085W, strain MDH1 (second series), stronger effect = lower value 1 | S. cerevisiae deletion strains, locus YKL085W, strain MDH1, stronger effect = lower value 1 | S. cerevisiae deletion strains, locus YKL160W, strain elf1, stronger effect = lower value 0.966 | S. cerevisiae deletion strains, locus YKL190W, strain CNB1, stronger effect = lower value 1 | S. cerevisiae deletion strains, locus YKR001C, strain vps1, stronger effect = lower value 0.98 | S. cerevisiae deletion strains, locus YKR026C, strain gcn3, stronger effect = lower value 0.995 | S. cerevisiae deletion strains, locus YKR091W, strain srl3, stronger effect = lower value 0.995 | S. cerevisiae deletion strains, locus YLL001W, strain dnm1, stronger effect = lower value 0.976 | S. cerevisiae deletion strains, locus YLL026W, stronger effect = lower value 0.992 | S. cerevisiae deletion strains, locus YLL041C, strain sdh2, stronger effect = lower value 0.988 | S. cerevisiae deletion strains, locus YLR027C, strain aat2, stronger effect = lower value 0.989 | S. cerevisiae deletion strains, locus YLR039C, strain RIC1, stronger effect = lower value 0.999 | S. cerevisiae deletion strains, locus YLR058C, strain SHM2, stronger effect = lower value 1.01 | S. cerevisiae deletion strains, locus YLR102C, strain apc9, stronger effect = lower value 0.968 | S. cerevisiae deletion strains, locus YLR113W, strain HOG1, stronger effect = lower value 0.964 | S. cerevisiae deletion strains, locus YLR221C, strain rsa3, stronger effect = lower value 0.989 | S. cerevisiae deletion strains, locus YLR258W, strain gsy2, stronger effect = lower value 0.995 | S. cerevisiae deletion strains, locus YLR262C, strain YPT6 (second series), stronger effect = lower value 0.98 | S. cerevisiae deletion strains, locus YLR262C, strain YPT6, stronger effect = lower value 1.04 | S. cerevisiae deletion strains, locus YLR268W, strain sec22, stronger effect = lower value 0.946 | S. cerevisiae deletion strains, locus YLR320W, strain mms22, stronger effect = lower value 0.984 | S. cerevisiae deletion strains, locus YLR330W, strain CHS5, stronger effect = lower value 0.999 | S. cerevisiae deletion strains, locus YLR342W, strain FKS1 (second series), stronger effect = lower value 1.07 | S. cerevisiae deletion strains, locus YLR342W, strain FKS1, stronger effect = lower value 0.983 | S. cerevisiae deletion strains, locus YLR357W, strain rsc2, stronger effect = lower value 0.975 | S. cerevisiae deletion strains, locus YLR370C, strain arc18, stronger effect = lower value 0.986 | S. cerevisiae deletion strains, locus YLR371W, strain rom2, stronger effect = lower value 0.967 | S. cerevisiae deletion strains, locus YLR384C, strain iki3, stronger effect = lower value 0.976 | S. cerevisiae deletion strains, locus YLR418C, strain cdc73, stronger effect = lower value 0.998 | S. cerevisiae deletion strains, locus YML016C, strain PPZ1, stronger effect = lower value 1.02 | S. cerevisiae deletion strains, locus YML032C, strain rad52, stronger effect = lower value 0.974 | S. cerevisiae deletion strains, locus YML120C, strain ndi1, stronger effect = lower value 0.972 | S. cerevisiae deletion strains, locus YML124C, strain tub3, stronger effect = lower value 0.978 | S. cerevisiae deletion strains, locus YMR058W, strain fet3, stronger effect = lower value 0.988 | S. cerevisiae deletion strains, locus YMR078C, strain ctf18, stronger effect = lower value 0.978 | S. cerevisiae deletion strains, locus YMR125W, strain sto1, stronger effect = lower value 0.972 | S. cerevisiae deletion strains, locus YMR129W, stronger effect = lower value 0.989 | S. cerevisiae deletion strains, locus YMR205C, strain PFK2, stronger effect = lower value 0.965 | S. cerevisiae deletion strains, locus YMR223W, strain ubp8, stronger effect = lower value 1.02 | S. cerevisiae deletion strains, locus YMR231W, strain pep5, stronger effect = lower value 0.998 | S. cerevisiae deletion strains, locus YMR263W, strain SAP30, stronger effect = lower value 0.997 | S. cerevisiae deletion strains, locus YMR307W, strain GAS1, stronger effect = lower value 1.04 | S. cerevisiae deletion strains, locus YNL067W, strain RPL9B, stronger effect = lower value 0.985 | S. cerevisiae deletion strains, locus YNL071W, strain lat1, stronger effect = lower value 0.987 | S. cerevisiae deletion strains, locus YNL128W, strain TEP1, stronger effect = lower value 0.995 | S. cerevisiae deletion strains, locus YNL153C, strain GIM3, stronger effect = lower value 1.01 | S. cerevisiae deletion strains, locus YNL183C, strain NPR1, stronger effect = lower value 0.931 | S. cerevisiae deletion strains, locus YNL209W, strain ssb2, stronger effect = lower value 0.991 | S. cerevisiae deletion strains, locus YNL233W, strain BNI4, stronger effect = lower value 1.01 | S. cerevisiae deletion strains, locus YNL248C, strain rpa49, stronger effect = lower value 0.985 | S. cerevisiae deletion strains, locus YNL250W, strain rad50, stronger effect = lower value 0.98 | S. cerevisiae deletion strains, locus YNL271C, strain bni1, stronger effect = lower value 0.968 | S. cerevisiae deletion strains, locus YNL298W, strain CLA4, stronger effect = lower value 0.977 | S. cerevisiae deletion strains, locus YNL307C, strain MCK1, stronger effect = lower value 0.993 | S. cerevisiae deletion strains, locus YNL322C, strain KRE1 (second series), stronger effect = lower value 0.981 | S. cerevisiae deletion strains, locus YNL322C, strain KRE1, stronger effect = lower value 0.994 | S. cerevisiae deletion strains, locus YNR049C, strain mso1, stronger effect = lower value 0.982 | S. cerevisiae deletion strains, locus YNR052C, strain pop2, stronger effect = lower value 0.973 | S. cerevisiae deletion strains, locus YOL006C, strain TOP1, stronger effect = lower value 0.959 | S. cerevisiae deletion strains, locus YOL012C, strain htz1 0.852 | S. cerevisiae deletion strains, locus YOL147C, strain pex11, stronger effect = lower value 0.977 | S. cerevisiae deletion strains, locus YOR001W, strain rrp6, stronger effect = lower value 0.986 | S. cerevisiae deletion strains, locus YOR061W, strain CKA2, stronger effect = lower value 1.01 | S. cerevisiae deletion strains, locus YOR069W, strain VPS5, stronger effect = lower value 1.01 | S. cerevisiae deletion strains, locus YOR070C, strain gyp1, stronger effect = lower value 0.993 | S. cerevisiae deletion strains, locus YOR080W, strain dia2, stronger effect = lower value 0.987 | S. cerevisiae deletion strains, locus YOR083W, strain WHI5, stronger effect = lower value 0.968 | S. cerevisiae deletion strains, locus YOR106W, strain vam3, stronger effect = lower value 0.961 | S. cerevisiae deletion strains, locus YOR136W, strain idh2, stronger effect = lower value 0.978 | S. cerevisiae deletion strains, locus YOR144C, strain elg1, stronger effect = lower value 0.967 | S. cerevisiae deletion strains, locus YOR184W, strain ser1, stronger effect = lower value 0.982 | S. cerevisiae deletion strains, locus YOR231W, strain MKK1, stronger effect = lower value 0.971 | S. cerevisiae deletion strains, locus YOR265W, strain rbl2, stronger effect = lower value 0.995 | S. cerevisiae deletion strains, locus YOR270C, strain vph1, stronger effect = lower value 0.965 | S. cerevisiae deletion strains, locus YOR290C, strain snf2, stronger effect = lower value 0.991 | S. cerevisiae deletion strains, locus YOR316C, strain cot1, stronger effect = lower value 0.953 | S. cerevisiae deletion strains, locus YPL051W, strain arl3, stronger effect = lower value 0.985 | S. cerevisiae deletion strains, locus YPL055C, strain LGE1, stronger effect = lower value 1 | S. cerevisiae deletion strains, locus YPL078C, strain atp4, stronger effect = lower value 0.989 | S. cerevisiae deletion strains, locus YPL106C, strain sse1, stronger effect = lower value 0.959 | S. cerevisiae deletion strains, locus YPL240C, strain hsp82, stronger effect = lower value 1 | S. cerevisiae deletion strains, locus YPL241C, strain CIN2, stronger effect = lower value 1.01 | S. cerevisiae deletion strains, locus YPL256C, strain CLN2, stronger effect = lower value 0.945 | S. cerevisiae deletion strains, locus YPR119W, strain clb2, stronger effect = lower value 0.98 | S. cerevisiae deletion strains, locus YPR141C, strain kar3, stronger effect = lower value 0.971 | S. cerevisiae deletion strains, locus YPR163C, strain tif3, stronger effect = lower value 0.982 | S. cerevisiae deletion strains, locus YPR167C, strain met16, stronger effect = lower value 0.97 | S. cerevisiae deletion strains, strain wtn01, stronger effect = lower value 0.982 | S. cerevisiae strains, strain wild type, stronger effect = lower value 1.01
